DT40 TDP1 no CPT: qHTS for Inhibitors of human tyrosyl-DNA phosphodiesterase 1 (TDP1): qHTS in cells in absence of CPT | DT40 Tdp1-/- hTDP1 cells, no CPT, ATP luminescence, 48 h | Potency, µM (doses to about 46.2 µM), for the others: top-dose activity change, negative = growth inhibition, most hits filed as inhibitors | 420,000 tested, 15% active | AID 686978, 2013; also: nearly all actives have a fitted effect of over 55% in size
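A cellular qHTS used chicken DT40 cells lacking endogenous Tdp1 but carrying stably transfected human TDP1. Compounds were applied without camptothecin, and cell growth kinetics were judged by ATP-dependent luminescence after ≥48 hr.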
DT40 TDP1 CPT: DT40-hTDP1 cell growth loss with CPT. chicken DT40 Tdp1-/-;hTDP1 cells + 20 nM CPT, ATP luminescence, 48 h. Potency, µM (doses to about 46.2 µM), for inactives: at the top dose activity change, negative = growth inhibition, actives largely listed as inhibitors. 420,000 tested, 12% active. AID 686979; also: nearly all actives have a fitted effect of over 55% in size
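Chicken DT40 Tdp1-/- cells stably complemented with human TDP1 were seeded at 400 cells/well in medium containing 20 nM camptothecin, exposed to pin-transferred compounds, and grown at 37 °C for at least 48 hr. Viability was read as ATP luminescence.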
Gal4-VP16 FLuc: Gal4-VP16 reporter inhibition counter-screen; Potency, µM (top dose mostly 53.6 µM), for the others: at the top dose activity, negative = inhibition, actives largely listed as inhibitors; 310,000 tested, 3.5% active; Drosophila S2 Gal4-VP16 UAS-luciferase, luminescence, 20 h;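 also: Gal4-VP16 expression switched on by copper sulfate through the metallothionein promoter; nearly all actives have a fitted effect of over 50% in size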
TDP1 block: TDP1 (human) enzyme inhibition | 350,000 tested, 0.28% active | Potency, µM (titrated, usually from 130 µM), inactives show at the highest dose activity change, negative = inhibition, usual class: inhibitors | recombinant TDP1, AlphaScreen DNA substrate cleavage | Q9NUW8 | AID 485290; also: nearly all actives have a fitted effect of over 40% in size
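Signal: AlphaScreen proximity between streptavidin donor and anti-FITC acceptor beads on intact substrate. Reaction: Tdp1 1 nM, substrate 15 nM final, 5 min RT after 15 min compound preincubation.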
RORgamma inh: ROR gamma (mouse) transcription inhibition | 310,000 tested, 5.4% active | P51450 | Potency, µM (series often up to 53.6 µM), for inactives: at the highest dose activity change, negative = inhibition, most hits filed as inhibitors | AID 2551 | Drosophila S2 Gal4-RORgamma UAS-luciferase reporter, 20 h; also: nearly all actives have a fitted effect of over 60% in size
Target sequence (P51450 whole entry, looked up, the tested form may be a part): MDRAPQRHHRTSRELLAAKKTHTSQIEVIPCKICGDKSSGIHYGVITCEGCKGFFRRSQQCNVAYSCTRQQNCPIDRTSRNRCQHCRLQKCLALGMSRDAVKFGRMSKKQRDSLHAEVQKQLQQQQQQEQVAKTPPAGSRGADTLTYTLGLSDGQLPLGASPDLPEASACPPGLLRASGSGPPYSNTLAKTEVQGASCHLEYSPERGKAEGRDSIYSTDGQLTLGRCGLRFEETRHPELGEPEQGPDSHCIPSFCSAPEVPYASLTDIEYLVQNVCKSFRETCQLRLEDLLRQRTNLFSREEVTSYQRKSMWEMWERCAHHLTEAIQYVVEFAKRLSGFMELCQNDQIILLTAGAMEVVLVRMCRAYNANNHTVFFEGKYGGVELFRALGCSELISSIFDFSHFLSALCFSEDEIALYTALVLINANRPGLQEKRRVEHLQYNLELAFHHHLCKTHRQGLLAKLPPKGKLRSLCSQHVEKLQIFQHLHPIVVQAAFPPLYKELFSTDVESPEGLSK
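Read-out: Photinus luciferase luminescence; inhibitors lower reporter signal. Insect Schneider cells with Gal4-ROR gamma fusion under metallothionein promoter, UAS reporter; 700 uM final copper sulfate induction, 20 hr, ambient temperature.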
Active calls of the source: *; u = inconclusive; x = no result shown; [ ] = dose if it differs, or a comment. Sampled rows, rich in hits. Any-hit rate of the full collection: about 19%. Calls follow the shape of the dose curve; as a rule, active = well fitted curve in the direction sought with a large enough effect; inconclusive = small, poorly fitted or top-dose-only effect, or another doubt; inactive = no such curve, though single readings can be large; an effect the other way counts as inactive or inconclusive. % is scaled to controls: 0 for no effect and ±100 for the full control effect; potency is read from the fitted curve at half-maximal effect.

SMILES | DT40 TDP1 no CPT | DT40 TDP1 CPT | Gal4-VP16 FLuc | TDP1 block | RORgamma inh
Cc1cc(S(=O)(=O)NC(=O)[C@H]2O[C@@H](n3cnc4c(N)ncnc43)[C@H](O)[C@@H]2O)ccc1Br | -26% | -19% | x | x | x
CC(C)CNc1ncnc2nc[nH]c12 | u | -7% | x | x | x
CC(/C=C/c1ccccc1)=N\NC(=O)c1ccc(Br)cc1 | u | u | 0.89µM* | -2% | 0.5µM*
COc1ccc(OC)c(CN2CCCC(C(=O)c3ccccc3SC)C2)c1 (configuration not stated) | 9.2µM* | 13µM* | 3% | 0% | -2%
COc1ccc(-c2nc3c(c(SCC(=O)N4CCCCC4)n2)Cc2c(CO)cnc(C)c2O3)cc1 | 1.3µM* | 2.6µM* | x | 5% | x
Cc1ccc2c(c1)C(=O)C(=O)N2Cc1ccc(F)cc1 | 0.92µM* | 0.73µM* | x | 6% | x
COc1ccccc1-c1c(C)nn2c(N3CCN(c4ccccc4)CC3)cc(C)nc12 | -9% | -23% | x | -1% | x
COc1cc(/C=C/C(=O)c2ccc(C)cc2)ccc1OCC#N | u | u | u | 1% | 19%[10 µM]
COC(=O)COc1c(Cl)cc(Cl)c2ccc(C)nc12 | 0% | -5% | 22µM* | 7% | u
O=[N+]([O-])c1cc(S(=O)(=O)N2CCCC2)ccc1O | 0% | -18% | 3% | 8% | 5%
C[C@]12CCC(=O)C=C1CC[C@@H]1[C@@H]2CC[C@@]2(C)[C@H]1CC[C@@]21CCC(=O)O1 | 9.2µM* | u | -11% | x | 13%
CN1C(=O)N(CC(=O)N2CCN(S(=O)(=O)c3ccc4c(c3)CCC4)CC2)C(=O)C12CCCCC2 | u | u | x | -5% | x
CC1=C(C(=O)Nc2ccccc2)C(c2cccs2)n2nnnc2N1 (configuration not stated) | -14% | 3% | 21% | -3% | -4%
Cc1ccc(NC(=O)c2cc(N3C(=O)C=CC3=O)ccc2N2CCOCC2)cc1Cl | 3.7µM* | 4.1µM* | 3.2µM* | 1% | 5.6µM*
CNC(=O)COc1ncnc2scc(-c3ccc(F)cc3)c12 | 10% | 0% | 18% | 8% | 1%
Cc1oc2cc(O)cc(C)c2c(=O)c1-c1cnn(-c2ccccc2)c1 | u | u | -7% | -9% | -10%
Cc1cc(C)c(C#N)c(SCC(=O)Nc2ccc3c(c2)OCO3)n1 | -23% | -18% | -2%[0.365 µM] | 3% | 19%
N=c1n(CC(=O)c2cccc([N+](=O)[O-])c2)c2ccccc2n1Cc1ccccc1 | 21µM* | 16µM* | u | 2% | 7.1µM*
CCc1ccc(NC(=O)CSc2nc(=O)n(Cc3ccccn3)c3c2CCC3)cc1 | u | u | x | 3% | x
Cc1nn(-c2ccccc2)c(C)c1C(=O)NCCc1ccccc1 | -12% | -8% | -2% | x | -11%
CSc1ccc(C(=O)C2CCCN(C(=O)CCn3cncn3)C2)cc1 (configuration not stated) | -25% | 4% | -1% | 3%[56.1 µM] | 14%
COc1ccc(C)cc1N(C(=O)c1snc(C(N)=O)c1N)C(C(=O)NC1CCCC1)c1ccc(F)cc1 (configuration not stated) | 16µM* | u | -13% | -7% | 38%
CCOCCCn1c(=NC(=O)c2ccco2)c(C(=O)OCC)cc2c(=O)n3cccc(C)c3nc21 | 12µM* | 16µM* | -10% | 6% | -6%
O=C(COCc1cc(-c2ccco2)on1)NC1CCCCC1 | -12% | -29% | -1% | 5% | 27%
CC(=O)Nc1cc(-c2nc3ccccc3s2)ccc1C | -12% | -22% | x | -3%[12.3 µM] | x
SMILES | DT40 TDP1 no CPT | DT40 TDP1 CPT | Gal4-VP16 FLuc | TDP1 block | RORgamma inh
COc1cc2nc(NCC3CCCO3)n3nc(-c4cccnc4)nc3c2cc1OC (configuration not stated) | 21µM* | 9.2µM* | 6% | 7% | 0%
CCC(Sc1nc2n[nH]c(C)c2c(=N)n1-c1cc(Cl)ccc1C)C(=O)N1CCOCC1 (configuration not stated) | 12µM* | u | -2% | 0% | -28%
Cc1c(C(=O)NCc2ccco2)sc2nc(-c3ccccc3)cn12 | u | u | 12% | 7% | u
O=C(NCc1ccncc1)[C@@H]1CCCN1C(=O)[C@@H]1CCCN1C(=O)c1ccccc1 | -9% | -18% | x | x | x
CCc1nnc(NC(=O)CSc2nc3c([nH]c4ccccc43)c(=O)n2-c2cc(C)cc(C)c2)s1 | 16µM* | u | x | 5% | x
O=C(OC(C(=O)NC1CCCCC1)c1ccc(C(F)(F)F)cc1)c1ccco1 (configuration not stated) | u | 0% | x | 3% | x
CCOc1ccccc1NC(=O)CSc1nc2ccccc2nc1N1CCOCC1 | 21µM* | 23µM* | 0% | -5% | 15%
O=C(Cn1cc(C(=O)C2CC2)c2ccccc21)NCc1ccccc1 | u | -11% | u | -2% | -22%
CC(=O)Nc1ccc(-c2nc3c(C)cccc3[nH]2)cc1 | -5% | -41% | -22% | 2% | 2%
O=c1[nH]c(=O)n(C2OC(CO)C(O)C2O)cc1F (configuration not stated) | 0.037µM* | 0.15µM* | x | x | x
COc1cc(CN2CCN(C(=O)CC(C)C)CC2)c([N+](=O)[O-])cc1OC | -25% | -14% | 7% | x | 0%
CC(C)(C)S(=O)(=O)c1cnc2c(-c3ccc(Cl)cc3)cnn2c1N | u | -25% | -10% | 2% | 2.8µM*
O=c1[nH]ncc(N2CCN(C(c3ccccc3)c3ccccc3)CC2)c1Cl | 10µM* | 21µM* | 2% | 3% | -14%
O=S(=O)(c1ccc(F)cc1)c1nc(-c2ccco2)oc1Nc1ccccc1 | u | u | 12% | 9% | u
OCc1ccc(-c2ccc(-c3ccc(CO)s3)o2)s1 | x | x | 1.6µM* | 11% | 0.63µM*
O=c1[nH]c(N2CCN(c3ccccc3)CC2)nc2c1CCCC2 | 23µM* | u | -3% | 2% | -5%
O=C(NCC(Cl)c1ccc2ccccc2c1)c1c(F)cccc1F (configuration not stated) | -4% | -8% | 9% | x | u
Cc1ccc(Cn2c(Sc3ncccn3)nc3c2c(=O)[nH]c(=O)n3C)cc1 | 16µM* | u | x | -3% | 0%[0.365 µM]
C=CCn1cccc(C(=O)Nc2cc(OC)ccc2OC)c1=O | -13% | 14% | 1% | 12% | 25%
COC(=O)c1ccccc1N=Nc1c(N)[nH][nH]c1=O | u | u | 2% | 8% | 32%
O=C(Nc1ccccc1C(F)(F)F)N1Cc2ccccc2Oc2ncccc21 | -11% | 4% | x | -1% | x
COc1cc(O)c(C(CCN2CCCC2)c2ccc(N(C)C)cc2)c(OC)c1 (configuration not stated) | 21µM* | 15µM* | u | 26% | -12%

High-throughput results from PubChem.
